In publication PMC7862700, “An all-to-all approach to the identification of sequence-specific readers for epigenetic DNA modifications on cytosine”:

What was measured:
Test in all cases: DAPPL (digital affinity profiling via proximity ligation, sequencing); 10 mM Tris-HCl pH 7.5, 50 mM NaCl, 1 mM DTT, 4% glycerol, room temperature, 30 min; GST-TFs on glutathione beads, 16-mer random dsDNA library, 0.1% formaldehyde crosslink after washing; high values mean tight binding
Settings in all cases: protein: recombinant; tags: N-terminal GST; dsDNA, one strand shown
FLI1 = molecular target: T1, FLI1 (Homo sapiens, UniProt Q01543 1-452)
T1 sequence: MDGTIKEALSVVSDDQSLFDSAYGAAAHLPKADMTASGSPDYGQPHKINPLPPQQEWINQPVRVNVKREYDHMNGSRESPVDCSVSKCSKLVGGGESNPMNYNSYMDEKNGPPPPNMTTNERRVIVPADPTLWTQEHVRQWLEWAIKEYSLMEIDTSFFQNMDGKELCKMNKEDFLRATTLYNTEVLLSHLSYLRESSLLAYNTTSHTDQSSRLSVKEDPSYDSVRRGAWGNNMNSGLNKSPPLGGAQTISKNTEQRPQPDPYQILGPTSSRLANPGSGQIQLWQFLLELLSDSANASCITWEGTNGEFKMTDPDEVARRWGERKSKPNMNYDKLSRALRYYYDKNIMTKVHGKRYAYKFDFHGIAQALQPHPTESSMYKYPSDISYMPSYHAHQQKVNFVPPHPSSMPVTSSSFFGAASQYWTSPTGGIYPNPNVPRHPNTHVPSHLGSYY
In short: (§1)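 Pools were built from human transcription factors expressed in yeast as GST fusions, captured on glutathione beads and DNA-barcoded, along with a tag-only sample. Incubation with 200 nmole of a 16-mer random double-stranded DNA library lasted 30 min at room temperature in Tris/NaCl/DTT/glycerol buffer, and was followed by washing, 0.1% formaldehyde crosslinking, proximity ligation, PCR amplification and Illumina NextSeq500 sequencing. Binding signal is the quotient of each hexamer's read frequency for a factor and its frequency for the tag-only sample.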

ELK1 = molecular target: T2, ELK1 (Homo sapiens, UniProt P19419 1-428)
T2 sequence: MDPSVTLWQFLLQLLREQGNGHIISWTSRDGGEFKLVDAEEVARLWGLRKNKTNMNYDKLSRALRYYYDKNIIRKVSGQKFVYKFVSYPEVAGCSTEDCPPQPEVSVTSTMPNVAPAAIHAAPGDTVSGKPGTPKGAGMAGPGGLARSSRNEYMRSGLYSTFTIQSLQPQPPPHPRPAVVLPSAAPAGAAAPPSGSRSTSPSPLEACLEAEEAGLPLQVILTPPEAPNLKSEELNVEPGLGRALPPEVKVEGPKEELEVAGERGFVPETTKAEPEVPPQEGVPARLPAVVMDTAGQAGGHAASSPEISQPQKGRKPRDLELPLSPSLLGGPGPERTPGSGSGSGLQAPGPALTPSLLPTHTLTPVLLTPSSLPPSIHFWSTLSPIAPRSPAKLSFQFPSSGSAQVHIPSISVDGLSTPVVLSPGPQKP
In short: as §1

GABPA = molecular target: T3, GABPA (Homo sapiens, UniProt Q06546 1-454)
T3 sequence: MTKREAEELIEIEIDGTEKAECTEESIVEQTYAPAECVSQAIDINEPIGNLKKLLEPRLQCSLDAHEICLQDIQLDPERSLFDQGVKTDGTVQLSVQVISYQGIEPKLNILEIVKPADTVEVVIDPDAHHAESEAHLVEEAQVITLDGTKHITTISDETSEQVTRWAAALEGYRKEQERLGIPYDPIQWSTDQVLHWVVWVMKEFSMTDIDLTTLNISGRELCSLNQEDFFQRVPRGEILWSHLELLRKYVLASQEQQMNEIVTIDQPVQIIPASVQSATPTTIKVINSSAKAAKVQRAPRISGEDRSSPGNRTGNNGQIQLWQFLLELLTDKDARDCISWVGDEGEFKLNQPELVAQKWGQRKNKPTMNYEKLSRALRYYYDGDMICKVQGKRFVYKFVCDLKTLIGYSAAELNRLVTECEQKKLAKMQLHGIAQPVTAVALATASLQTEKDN
In short: as §1

ERG = molecular target: T4, ERG (Homo sapiens, UniProt P11308 1-479)
T4 sequence: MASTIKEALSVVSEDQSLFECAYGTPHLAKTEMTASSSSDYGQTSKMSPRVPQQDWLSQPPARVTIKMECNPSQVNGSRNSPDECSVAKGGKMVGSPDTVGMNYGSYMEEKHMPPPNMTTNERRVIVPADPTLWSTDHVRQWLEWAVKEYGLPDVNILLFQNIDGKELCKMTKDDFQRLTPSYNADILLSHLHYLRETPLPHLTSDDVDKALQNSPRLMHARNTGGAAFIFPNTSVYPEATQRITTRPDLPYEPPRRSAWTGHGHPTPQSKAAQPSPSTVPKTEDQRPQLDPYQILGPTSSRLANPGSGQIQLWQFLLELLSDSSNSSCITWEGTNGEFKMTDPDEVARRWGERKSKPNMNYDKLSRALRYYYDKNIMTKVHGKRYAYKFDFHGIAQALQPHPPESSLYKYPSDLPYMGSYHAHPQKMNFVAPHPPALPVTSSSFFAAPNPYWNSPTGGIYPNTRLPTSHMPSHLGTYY
In short: as §1

ELF1 = ELF1 (Homo sapiens, UniProt P32519 1-619)
Sequence of ELF1 (P32519 whole entry): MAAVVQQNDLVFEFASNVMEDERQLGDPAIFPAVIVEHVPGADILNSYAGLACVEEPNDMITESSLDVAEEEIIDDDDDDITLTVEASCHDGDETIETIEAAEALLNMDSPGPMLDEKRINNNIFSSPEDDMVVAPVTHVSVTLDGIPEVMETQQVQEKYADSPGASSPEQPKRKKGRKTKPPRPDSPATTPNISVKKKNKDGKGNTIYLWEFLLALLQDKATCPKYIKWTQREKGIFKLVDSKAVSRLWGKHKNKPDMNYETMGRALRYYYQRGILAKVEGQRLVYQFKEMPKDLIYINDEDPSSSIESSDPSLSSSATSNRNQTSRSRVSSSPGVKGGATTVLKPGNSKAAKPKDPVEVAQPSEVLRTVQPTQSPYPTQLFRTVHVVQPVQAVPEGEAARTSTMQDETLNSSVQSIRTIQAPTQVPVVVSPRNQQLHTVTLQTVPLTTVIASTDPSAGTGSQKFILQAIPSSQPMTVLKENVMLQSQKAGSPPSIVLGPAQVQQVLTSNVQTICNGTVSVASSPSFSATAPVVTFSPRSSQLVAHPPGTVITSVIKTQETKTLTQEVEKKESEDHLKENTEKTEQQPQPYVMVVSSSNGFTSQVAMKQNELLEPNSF
In short: as §1

EHF = molecular target: T5, EHF (Homo sapiens, UniProt Q9NZC4 1-300)
T5 sequence: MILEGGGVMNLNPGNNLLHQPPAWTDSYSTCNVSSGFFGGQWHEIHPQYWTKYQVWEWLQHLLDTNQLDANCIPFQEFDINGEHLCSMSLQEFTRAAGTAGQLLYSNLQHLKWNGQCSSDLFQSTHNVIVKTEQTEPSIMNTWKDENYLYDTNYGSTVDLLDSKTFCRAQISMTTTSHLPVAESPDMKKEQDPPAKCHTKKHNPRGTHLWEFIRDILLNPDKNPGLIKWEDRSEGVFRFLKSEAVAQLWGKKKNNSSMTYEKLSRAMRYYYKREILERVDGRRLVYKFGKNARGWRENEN
In short: as §1

SPI1 = SPI1 (Homo sapiens, UniProt P17947 1-270)
In short: as §1

SPIB = SPIB (Homo sapiens, UniProt Q01892 1-262)
Sequence of SPIB (Q01892 whole entry): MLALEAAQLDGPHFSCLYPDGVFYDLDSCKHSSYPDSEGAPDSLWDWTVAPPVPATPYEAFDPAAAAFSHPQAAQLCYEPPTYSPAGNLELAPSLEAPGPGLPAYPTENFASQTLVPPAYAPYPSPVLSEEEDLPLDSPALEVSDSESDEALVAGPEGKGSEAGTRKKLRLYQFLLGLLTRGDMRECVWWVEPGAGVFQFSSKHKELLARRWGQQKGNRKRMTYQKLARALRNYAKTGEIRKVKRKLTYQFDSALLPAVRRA
In short: as §1

ELK3 = molecular target: T6, ELK3 (Homo sapiens, UniProt P41970 1-407)
T6 sequence: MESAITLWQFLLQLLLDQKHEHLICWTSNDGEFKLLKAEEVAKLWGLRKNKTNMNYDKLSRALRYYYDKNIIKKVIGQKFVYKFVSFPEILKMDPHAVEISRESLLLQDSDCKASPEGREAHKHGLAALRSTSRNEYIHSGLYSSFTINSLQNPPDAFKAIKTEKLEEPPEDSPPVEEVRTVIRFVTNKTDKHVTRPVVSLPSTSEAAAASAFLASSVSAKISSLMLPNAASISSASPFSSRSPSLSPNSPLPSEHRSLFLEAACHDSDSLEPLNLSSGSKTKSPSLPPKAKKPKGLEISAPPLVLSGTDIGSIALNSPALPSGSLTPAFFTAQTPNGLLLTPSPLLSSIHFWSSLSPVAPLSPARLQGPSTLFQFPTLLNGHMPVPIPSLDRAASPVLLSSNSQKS
In short: as §1

FEV = molecular target: T7, FEV (Homo sapiens, UniProt Q99581 1-238)
T7 sequence: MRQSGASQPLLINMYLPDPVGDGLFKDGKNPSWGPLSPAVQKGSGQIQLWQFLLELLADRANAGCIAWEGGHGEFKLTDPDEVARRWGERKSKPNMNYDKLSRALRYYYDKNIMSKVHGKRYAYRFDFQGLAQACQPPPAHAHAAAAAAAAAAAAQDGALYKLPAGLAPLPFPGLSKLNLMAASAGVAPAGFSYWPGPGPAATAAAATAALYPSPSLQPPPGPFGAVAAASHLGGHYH
In short: as §1

ETV5 = ETV5 (Homo sapiens, UniProt P41161 1-510)
Sequence of ETV5 (P41161 whole entry): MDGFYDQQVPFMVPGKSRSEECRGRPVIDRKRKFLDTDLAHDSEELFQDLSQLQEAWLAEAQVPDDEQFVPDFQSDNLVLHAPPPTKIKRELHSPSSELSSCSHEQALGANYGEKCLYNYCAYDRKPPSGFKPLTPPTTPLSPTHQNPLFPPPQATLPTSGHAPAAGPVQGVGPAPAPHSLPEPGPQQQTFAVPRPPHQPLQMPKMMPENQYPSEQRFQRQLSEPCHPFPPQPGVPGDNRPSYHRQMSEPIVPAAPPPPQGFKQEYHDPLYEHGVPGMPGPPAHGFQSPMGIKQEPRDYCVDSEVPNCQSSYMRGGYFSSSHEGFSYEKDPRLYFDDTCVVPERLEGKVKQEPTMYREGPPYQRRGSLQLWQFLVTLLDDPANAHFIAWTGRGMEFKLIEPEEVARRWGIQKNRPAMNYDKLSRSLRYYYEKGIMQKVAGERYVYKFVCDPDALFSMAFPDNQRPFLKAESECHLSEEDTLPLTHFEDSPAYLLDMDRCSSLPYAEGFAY
In short: as §1

SPIC = molecular target: T8, SPIC (Homo sapiens, UniProt Q8N5J4 1-248)
T8 sequence: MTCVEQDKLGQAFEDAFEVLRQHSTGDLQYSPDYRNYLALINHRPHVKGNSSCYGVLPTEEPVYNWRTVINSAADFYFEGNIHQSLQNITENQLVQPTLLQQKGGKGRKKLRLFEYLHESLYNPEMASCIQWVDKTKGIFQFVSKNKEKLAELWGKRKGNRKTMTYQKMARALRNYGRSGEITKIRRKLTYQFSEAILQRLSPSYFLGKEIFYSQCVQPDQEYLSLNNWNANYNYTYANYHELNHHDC
In short: as §1

ELF4 = ELF4 (Homo sapiens, UniProt Q99607 1-663)
Sequence of ELF4 (Q99607 whole entry): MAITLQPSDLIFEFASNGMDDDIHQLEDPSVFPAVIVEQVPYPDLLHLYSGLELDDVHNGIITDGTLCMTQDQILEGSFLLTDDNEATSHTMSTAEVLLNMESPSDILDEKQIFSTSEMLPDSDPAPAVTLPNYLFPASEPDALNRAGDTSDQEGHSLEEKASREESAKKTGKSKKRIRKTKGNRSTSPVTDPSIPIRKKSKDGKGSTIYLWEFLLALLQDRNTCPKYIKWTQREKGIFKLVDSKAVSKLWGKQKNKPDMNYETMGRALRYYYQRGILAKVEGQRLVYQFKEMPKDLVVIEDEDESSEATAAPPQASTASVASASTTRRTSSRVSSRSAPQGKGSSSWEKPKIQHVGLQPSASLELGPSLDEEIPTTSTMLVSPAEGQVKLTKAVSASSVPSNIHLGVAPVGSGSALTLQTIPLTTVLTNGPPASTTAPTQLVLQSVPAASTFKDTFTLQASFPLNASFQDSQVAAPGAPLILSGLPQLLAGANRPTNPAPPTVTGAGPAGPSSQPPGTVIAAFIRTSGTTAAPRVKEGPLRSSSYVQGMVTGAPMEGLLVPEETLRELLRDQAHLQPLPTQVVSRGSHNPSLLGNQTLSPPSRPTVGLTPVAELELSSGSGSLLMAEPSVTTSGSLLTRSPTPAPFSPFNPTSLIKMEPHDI
In short: as §1

ELK4 = molecular target: T9, ELK4 (Homo sapiens, UniProt P28324-2 1-405)
T9 sequence: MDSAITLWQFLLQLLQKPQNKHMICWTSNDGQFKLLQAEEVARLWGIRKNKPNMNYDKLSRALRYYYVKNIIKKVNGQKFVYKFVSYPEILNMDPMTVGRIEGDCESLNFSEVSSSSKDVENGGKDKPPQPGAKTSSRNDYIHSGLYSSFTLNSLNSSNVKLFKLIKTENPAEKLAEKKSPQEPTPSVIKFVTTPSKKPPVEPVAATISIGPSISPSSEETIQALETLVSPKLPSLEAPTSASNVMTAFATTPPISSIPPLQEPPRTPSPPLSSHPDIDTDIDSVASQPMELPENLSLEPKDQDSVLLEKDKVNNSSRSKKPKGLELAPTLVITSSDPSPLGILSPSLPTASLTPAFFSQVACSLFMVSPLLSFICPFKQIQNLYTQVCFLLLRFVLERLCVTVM
In short: as §1

ETV2 = molecular target: T10, ETV2 (Homo sapiens, UniProt O00321 1-342)
T10 sequence: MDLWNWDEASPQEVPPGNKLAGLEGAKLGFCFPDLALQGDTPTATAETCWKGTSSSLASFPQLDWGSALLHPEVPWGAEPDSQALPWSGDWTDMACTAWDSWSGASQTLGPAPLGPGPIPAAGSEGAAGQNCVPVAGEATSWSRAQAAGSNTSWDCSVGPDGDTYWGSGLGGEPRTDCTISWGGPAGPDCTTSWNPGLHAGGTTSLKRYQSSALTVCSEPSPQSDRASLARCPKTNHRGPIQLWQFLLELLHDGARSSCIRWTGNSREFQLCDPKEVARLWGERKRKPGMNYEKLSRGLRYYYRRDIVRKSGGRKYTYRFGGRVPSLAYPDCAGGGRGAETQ
In short: as §1

ELF3 = molecular target: T11, ELF3 (Homo sapiens, UniProt P78545 1-371)
T11 sequence: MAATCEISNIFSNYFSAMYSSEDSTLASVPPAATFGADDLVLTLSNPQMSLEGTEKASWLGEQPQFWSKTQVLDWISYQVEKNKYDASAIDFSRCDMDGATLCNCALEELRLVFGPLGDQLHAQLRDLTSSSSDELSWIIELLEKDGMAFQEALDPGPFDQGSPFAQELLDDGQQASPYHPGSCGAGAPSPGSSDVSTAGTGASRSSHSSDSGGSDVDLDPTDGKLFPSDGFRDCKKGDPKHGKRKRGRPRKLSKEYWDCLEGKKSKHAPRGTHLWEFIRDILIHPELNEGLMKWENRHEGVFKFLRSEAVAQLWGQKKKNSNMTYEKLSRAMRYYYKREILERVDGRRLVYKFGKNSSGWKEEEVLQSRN
In short: as §1

ETV1 = ETV1 (Homo sapiens, UniProt P50549 1-477)
Sequence of ETV1 (P50549 whole entry): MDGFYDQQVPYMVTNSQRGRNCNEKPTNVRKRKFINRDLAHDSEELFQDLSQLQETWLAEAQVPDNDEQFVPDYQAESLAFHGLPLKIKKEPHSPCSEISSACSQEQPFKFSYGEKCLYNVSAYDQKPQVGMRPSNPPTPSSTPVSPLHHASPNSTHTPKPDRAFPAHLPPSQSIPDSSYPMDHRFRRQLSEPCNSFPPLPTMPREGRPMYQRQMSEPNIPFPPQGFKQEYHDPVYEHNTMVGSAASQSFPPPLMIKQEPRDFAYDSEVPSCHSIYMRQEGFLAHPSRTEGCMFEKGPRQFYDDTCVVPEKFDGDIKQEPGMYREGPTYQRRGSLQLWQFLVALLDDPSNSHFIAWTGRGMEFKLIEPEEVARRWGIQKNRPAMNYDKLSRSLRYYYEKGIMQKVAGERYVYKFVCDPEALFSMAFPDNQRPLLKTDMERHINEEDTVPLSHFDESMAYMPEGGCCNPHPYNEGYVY
In short: as §1

CACCCC
binding signal (FLI1): 1.2 fold enrichment (6-mer frequency, TF over GST control) | binding signal (ELK1): 1.3 fold enrichment (6-mer frequency, TF over GST control) | binding signal (GABPA): 1.35 fold enrichment (6-mer frequency, TF over GST control) | binding signal (ERG): 1.22 fold enrichment (6-mer frequency, TF over GST control) | binding signal (ELF1): 1.28 fold enrichment (6-mer frequency, TF over GST control) | binding signal (EHF): 1.19 fold enrichment (6-mer frequency, TF over GST control) | binding signal (SPI1): 1.24 fold enrichment (6-mer frequency, TF over GST control) | binding signal (SPIB): 1.32 fold enrichment (6-mer frequency, TF over GST control) | binding signal (ELK3): 1.31 fold enrichment (6-mer frequency, TF over GST control) | binding signal (FEV): 1.22 fold enrichment (6-mer frequency, TF over GST control) | binding signal (ETV5): 1.18 fold enrichment (6-mer frequency, TF over GST control) | binding signal (SPIC): 1.41 fold enrichment (6-mer frequency, TF over GST control) | binding signal (ELF4): 1.18 fold enrichment (6-mer frequency, TF over GST control) | binding signal (ELK4): 1.47 fold enrichment (6-mer frequency, TF over GST control) | binding signal (ETV2): 1.13 fold enrichment (6-mer frequency, TF over GST control) | binding signal (ELF3): 1.11 fold enrichment (6-mer frequency, TF over GST control) | binding signal (ETV1): 1.28 fold enrichment (6-mer frequency, TF over GST control)

GATACG
binding signal (FLI1): 1.11 fold enrichment (6-mer frequency, TF over GST control) | binding signal (ELK1): 1.12 fold enrichment (6-mer frequency, TF over GST control) | binding signal (GABPA): 1.12 fold enrichment (6-mer frequency, TF over GST control) | binding signal (ERG): 1.11 fold enrichment (6-mer frequency, TF over GST control) | binding signal (ELF1): 1.15 fold enrichment (6-mer frequency, TF over GST control) | binding signal (EHF): 1.24 fold enrichment (6-mer frequency, TF over GST control) | binding signal (SPI1): 1.04 fold enrichment (6-mer frequency, TF over GST control) | binding signal (SPIB): 1.17 fold enrichment (6-mer frequency, TF over GST control) | binding signal (ELK3): 1.18 fold enrichment (6-mer frequency, TF over GST control) | binding signal (FEV): 1.08 fold enrichment (6-mer frequency, TF over GST control) | binding signal (ETV5): 1.1 fold enrichment (6-mer frequency, TF over GST control) | binding signal (SPIC): 1.2 fold enrichment (6-mer frequency, TF over GST control) | binding signal (ELF4): 1.07 fold enrichment (6-mer frequency, TF over GST control) | binding signal (ELK4): 1.13 fold enrichment (6-mer frequency, TF over GST control) | binding signal (ETV2): 1.06 fold enrichment (6-mer frequency, TF over GST control) | binding signal (ELF3): 1.09 fold enrichment (6-mer frequency, TF over GST control) | binding signal (ETV1): 1.1 fold enrichment (6-mer frequency, TF over GST control)
